From PubChem BioAssay (NCATS)
Records with an inconclusive call do not appear. Unmarked numbers belong to inactive results. The source made the active and inactive calls. Calls follow the shape of the dose curve; as a rule, active = well fitted inhibition curve with a large enough effect; inconclusive = small, poorly fitted or top-dose-only effect; inactive = no such curve, though single readings can be large or run the other way.

Assay: BET inhibitor-based combinations targeting novel dependencies in MECOM-rearranged (r) AML: SET-2 cell line (AID 2202231); also: nearly all actives have a fitted effect of over 35% in size
Details: SET-2 AML cells viability, CellTiter-Glo luminescence, 48 h; viability: hits give low values, series mostly up to about 46 µM
Description: Ecotropic viral insertion site 1 (EVI1) is located on chromosome 3q26.2 as part of the MECOM (MDS and EVI1 complex) locus. Under normal hematopoiesis, EVI1 is a regulator of hematopoietic stem cell maintenance and self-renewal and EVI1 levels decrease as the cells differentiate. In approximately 5-10% of de novo acute myeloid leukemia (AML) EVI1 is aberrantly expressed, including Chromosomal inv(3)(q21;q26.2) or t(3;3)(q21;q26.2) alterations (MECOM-r) that account for about 50% of AML with EVI1 overexpression 31. AMLs with high levels of EVI1 have a poor prognosis and an overall survival time averaging between 10-14 months. EVI1 overexpression confers resistance in leukemia cells, highlighting the need to develop new targeted therapies for EVI1 overexpressing AMLs.
Here, we performed an unbiased chemical drug screening by evaluating the single agent activity of a collection of 2,480 oncology-focused, approved and investigational drugs (NCATS Mechanism Interrogation Plates, MIPE v5.0) against a panel of seven AML cell lines. These included four MECOM-r cell-lines (AML-191, AML-194, UCSD-AML1 and HNT-34) and three non-MECOM-r AMLs (MV4-11, OCI-AML3 and SET-2). Exploiting the mechanistic redundancy built in the library, we identified target-level sensitivities in MECOM-r AML cells and relative activity as compared to other AML subtypes.
A collection of 2480 mechanistically annotated dugs (MIPE v5.0) was used to screen four 3q26.2 rearranged AML cell lines and three non-3q26.2 rearranged AML cell lines. This library purposely exploits redundancy by including multiple inhibitors of key onco-targets, while simultaneously encompassing mechanistic diversity, targeting more than 800 distinct mechanisms of action. Briefly, cells were seeded in 5 uL of growth media using a Multidrop Combi dispenser into 1536 well white polystyrene tissue culture treated plates (Corning) at a density of 500cells/well. For each cell-line, for each of the 2480 drugs in MIPE v5.0 library, an 11-point dose curve was generated via a 1536 pin-tool. Plates were incubated for 48 hr at standard incubator conditions, covered by a stainless steel gasketed lid to prevent evaporation. Cell viability was determined by luminescence based, Cell Titer Glo assay (Promega). In detail, 3 uL of Cell Titer Glo were added to each well and plates were incubated at room temperature for 15 min with a stainless-steel lid in place. Luminescence readings were taken using a Viewlux (PerkinElmer) with a 2 s exposure time per plate. Compound dose-response curves were normalized to DMSO and empty well controls on each plate. Quantitative drug activity data from dose-response curves was determined utilizing area Under the Curve (AUC) and Z-transformed AUC (Z-AUC, a mean-centering transformation applied to each individual cell-line screened).
Potency is read from the fitted curve at half-maximal effect.

Row | SMILES | viability [%] | Potency
1 | CN1C(=O)CCS(=O)(=O)C1c1ccc(Cl)cc1 (stereo not given) | 123 | 
2 | CCN1C[C@]2(OC(=O)c3ccccc3NC(C)=O)CC[C@H](OC)[C@@]34[C@H]5CC6[C@@H](OC)C[C@](O)(C(C[C@@H]23)[C@@H]14)[C@@]5(O)[C@@H]6OC | 104 | 
3 | c1ccc2c(CN3CCNCC3)cccc2c1 | 115 | 
4 | CC[C@@H](C(N)=O)N1CCCC1=O | 108 | 
5 | C[C@@H]1CC[C@@]2(OC1)O[C@H]1C[C@H]3[C@@H]4CC=C5C[C@@H](O[C@@H]6O[C@H](CO)[C@@H](O[C@@H]7O[C@@H](C)[C@H](O)[C@@H](O)[C@H]7O)[C@H](O)[C@H]6O[C@@H]6O[C@@H](C)[C@H](O)[C@@H](O)[C@H]6O)CC[C@]5(C)[C@H]4CC[C@]3(C)[C@H]1[C@@H]2C |  | 8330 nM (active)
6 | O=C(Oc1ccc([N+](=O)[O-])cc1)N1CCN(Cc2cccc(Oc3ccccc3)c2)CC1 | 110 | 
7 | O=C(O)CNC(=O)c1c(O)c2ccccc2n(Cc2ccccc2)c1=O | 107 | 
8 | C[C@]12CC[C@H]3[C@@H](CC[C@@]45O[C@@H]4C(O)=C(C#N)C[C@]35C)[C@@H]1CC[C@@H]2O | 112 | 
9 | CN(C)[C@@H]1C(=O)C(C(N)=O)=C(O)[C@@]2(O)C(=O)C3=C(O)c4c(O)cccc4[C@@](C)(O)[C@H]3[C@H](O)[C@@H]12 | 103 | 
10 | CC(NC(C)(C)C)C(=O)c1cccc(Cl)c1 (stereo not given) | 111 | 
11 | O=S(=O)(F)Cc1ccccc1 | 112 | 
12 | COc1cc(C(=O)N2CC[C@@H](O)[C@@H](N)C2)cc2nc(-c3cc4ccccc4n3CC3CC3)n(C)c12 | 103 | 
13 | Cc1sc2c(c1C)C(c1ccc(Cl)cc1)=N[C@@H](CC(N)=O)c1nnc(C)n1-2 |  | 372 nM (active)
14 | O=C(Nc1ccncc1)C(=O)c1cn(Cc2ccc(Cl)cc2)c2ccccc12 |  | 525 nM (active)
15 | C#CC1(O)CCC2C3CCC4=CC(=O)CCC4(C)C3CCC21C (stereo not given) | 107 | 
16 | CCN(CC)C(=O)c1ccc(C2=CC3(CCNCC3)Oc3cccc(O)c32)cc1 | 99.6 | 
17 | CCN1CCN(C(=O)Cc2ccc(Nc3ncc(F)c(Nc4ccc(C(=O)Nc5ccccc5Cl)cc4)n3)cc2)CC1 |  | 5250 nM (active)
18 | O=C1C=CC[C@@H]2[C@H]3CCCN4CCC[C@@H](CN12)[C@@H]34 | 108 | 
19 | CC(=O)O[C@@]12CO[C@@H]1C[C@H](O)[C@@]1(C)C(=O)[C@H](O)C3=C(C)[C@@H](O)C[C@@](O)([C@@H](OC(=O)c4ccccc4)[C@H]21)C3(C)C | 103 | 
20 | CC(=O)OC[C@H]1O[C@@H]([S-])[C@H](OC(C)=O)[C@@H](OC(C)=O)[C@@H]1OC(C)=O.CC[PH+](CC)CC.[Au] |  | 1180 nM (active)

Row | SMILES | viability [%] | Potency
21 | O=P1(NCCCl)OCCCN1CCCl (stereo not given) | 115 | 
22 | CCCN1CCO[C@@H]2c3cc(O)ccc3OC[C@H]21 | 92 | 
23 | COC[C@@H](NC(C)=O)C(=O)NCc1ccccc1 | 112 | 
24 | CC[C@@]1(O)C(=O)OCc2c1cc1n(c2=O)Cc2cc3ccccc3nc2-1 |  | 13.2 nM (active)
25 | O=P1(N(CCCl)CCCl)NCCCO1 (stereo not given) | 114 | 
26 | Cn1cc(C2=C(c3cn(C4CCN(Cc5ccccn5)CC4)c4ccccc34)C(=O)NC2=O)c2ccccc21 | 103 | 
27 | Cc1cc(SCc2sc(-c3ccc(C(F)(F)F)c(F)c3)nc2C)ccc1OCC(=O)O | 99.6 | 
28 | C/C(O)=C(\C#N)C(=O)Nc1cc(Br)ccc1Br | 90 | 
29 | C[C@@H]1C[C@@H]([C@H](O)CC2CC(=O)NC(=O)C2)C(=O)[C@@H](C)C1 |  | 296 nM (active)
30 | O=C(O)CNC(=O)C1C(=O)N(C2CCCCC2)C(=O)N(C2CCCCC2)C1=O | 114 | 
31 | CC1(C)CC[C@]2(NC(=O)C(C)(F)F)CC[C@]3(C)[C@H](C(=O)C=C4[C@@]5(C)C=C(C#N)C(=O)C(C)(C)[C@@H]5CC[C@]43C)[C@@H]2C1 |  | 1660 nM (active)
32 | C[C@]12Cc3cn[nH]c3C[C@@H]1CC[C@@H]1[C@@H]2CC[C@@]2(C)[C@H]1CC[C@]2(C)O | 57.3 | 
33 | CC1(C)C(=O)N(c2ccc(C#N)c(C(F)(F)F)c2)C(=S)N1Cc1ccc(-c2cn[nH]n2)cc1 |  | 16600 nM (active)
34 | CO[C@H]1CCC(O[C@H]2C[C@H]([C@]3(C)CC[C@]4(C[C@H](O)[C@@H](C)[C@@H]([C@@H](C)/C=C(\C)C(=O)[C@H](C)C[C@H](C)C(=O)O)O4)O3)O[C@]3(O[C@@H]([C@H]4O[C@@](O)(CO)[C@H](C)C[C@@H]4C)C[C@@H]3C)[C@@H]2C)O[C@@H]1C (stereo not given in full) |  | 1480 nM (active)
35 | O=C1CC[C@@]2(O)[C@H]3Cc4ccc(O)c5c4[C@@]2(CCN3CC2CC2)[C@H]1O5 | 123 | 
36 | C[C@]12CC[C@@H]3c4ccc(OC(=O)N(CCCl)CCCl)cc4CC[C@H]3[C@@H]1CC[C@@H]2OP(=O)(O)O | 112 | 
37 | O=C(O)c1nn(Cc2ccc(Cl)cc2Cl)c2ccccc12 | 107 | 
38 | CN(C)c1cc2c(cc1Sc1nc3c(N)nccc3n1CCNCC(C)(C)C)OCO2 |  | 1320 nM (active)
39 | CC(C)c1cccc(C(C)C)c1O | 105 | 
40 | CC(=O)N1N=C(c2ccc(N)cc2)c2cc3c(cc2C[C@H]1C)OCO3 | 93.4 | 
